In the library only some 0.93% were active in any assay of this set; here they are far more common.
CIT2-GFP yeast – modulators of CIT2-GFP expression in yeast, primary screen, S. cerevisiae, GFP fusion, multiplex flow cytometry, MLPCN library; GFP response vs DMSO, % at 10 µM; S. cerevisiae CIT2-GFP strain, 3 h; 100 means same as DMSO wells; hit rate 0.065% among 320,000;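 active = GFP response relative to DMSO above a set limit, near the screen mean plus 3 SD, cut at about 150% in these data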;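 also: ratio of well median GFP fluorescence to mean of DMSO wells on the plate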
MEP2 TOR yeast – modulators of MEP2-GFP levels in yeast, primary screen, S. cerevisiae, multiplex flow cytometry, MLPCN library; S. cerevisiae MEP2-GFP strain, 3 h; 100% = DMSO control level; GFP response vs DMSO, % at 10 µM; hit rate 0.51% among 330,000; AID 2016, 2009;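 active = GFP response versus DMSO above a set limit, roughly screen mean plus 3 SD, cut at about 180% in these data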;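 also: median GFP fluorescence of the barcode-gated MEP2-GFP cells per well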
RPL19A-GFP yeast – RPL19A-GFP expression modulators in yeast, primary screen, cell-based, S. cerevisiae, multiplex flow cytometry, MLPCN | hit rate 0.3% among 330,000 | percent response vs DMSO, % at 10 µM | S. cerevisiae RPL19A-GFP strain, 3 h; stronger effect = lower value | AID 2025, 2009;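 active = percent response vs DMSO below 50%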;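 also: median channel GFP fluorescence of the barcoded RPL19A-GFP strain; lower means less RPL19A-GFP as with rapamycin TOR inhibition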
AGP1-GFP MLPCN – modulators of AGP1-GFP expression in yeast TOR pathway, primary screen, cell-based, multiplex flow cytometry, S. cerevisiae, MLPCN library; 3 h; GFP as percent of DMSO wells; GFP response vs DMSO, % at 10 µM; hit rate 0.02% among 320,000; AID 2066, 2009;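 active = GFP response relative to DMSO above a set limit, near screen average plus 3 SD, cut at about 150% in these data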;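 also: median GFP channel fluorescence of the gated AGP1 strain per well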
LAP4-GFP MLPCN – modulators of LAP4-GFP expression in yeast, primary screen, S. cerevisiae, multiplex flow cytometry, MLPCN library; GFP response vs DMSO, % at 10 µM; hit rate 0.34% among 320,000; 3 h; median GFP as percent of DMSO wells;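 active = GFP response vs DMSO above a set limit, about the screen mean plus 3 SD, cut at about 150% in these data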
LAP4-GFP pick2 – LAP4-GFP expression modulators in yeast, confirmation, cell-based, second cherry pick, flow cytometry; shares compounds with LAP4-GFP MLPCN; S. cerevisiae LAP4-GFP strain, 3 h; GFP response vs DMSO, % at 10 µM; hit rate 20% among 590;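 active = GFP signal as percent of the solvent control above about 150%, meaning raised reporter expression, limit read from the data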
MEP2 cherry2 – modulators of MEP2-GFP levels in yeast, confirmation, S. cerevisiae, flow cytometry GFP, second cherry picks; shares compounds with LAP4-GFP MLPCN; S. cerevisiae MEP2-GFP strain, 3 h; GFP response vs DMSO, % at 10 µM; hit rate 10% among 590; AID 2622, 2010;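 active = GFP signal above 150% of the solvent control wells, that is a rise of more than half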;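 also: median channel GFP fluorescence of all gated yeast cells per well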
RPL19A GFP CP2 – RPL19A-GFP modulators in TOR pathway yeast, confirmation, cell-based, S. cerevisiae, flow cytometry, second cherry pick. shares compounds with LAP4-GFP MLPCN. S. cerevisiae RPL19A-GFP strain, 3 h; stronger effect = lower value; 100% means same as DMSO wells. GFP response vs DMSO, % at 10 µM. hit rate 3% among 590. AID 2623, 2010;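 active = under 65% GFP response relative to DMSO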;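 also: median GFP channel fluorescence per well over the all cells gate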
CIT2 GFP CP2 – modulators of CIT2-GFP expression in yeast, confirmation, flow cytometry, second cherry pick, single plex | shares compounds with LAP4-GFP MLPCN | S. cerevisiae CIT2-GFP strain, 3 h; DMSO control wells read 100% | GFP response vs DMSO, % at 10 µM | hit rate 8% among 590;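 active = GFP response vs DMSO above about 150%, limit read from the data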;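 also: median green fluorescence per well over all gated yeast cells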
AGP1-GFP pick2 – AGP1-GFP expression modulators, hit retest, confirmation, cell-based, flow cytometry, S. cerevisiae, cherry pick set 2; S. cerevisiae AGP1-GFP strain, 3 h; 590 tested, under 10 active; shares compounds with LAP4-GFP MLPCN; percent response vs DMSO, % at 10 µM; AID 2643, 2010;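 active = over 150 percent of DMSO response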;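 also: median GFP channel fluorescence over all cells without mother daughter split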
s288c autofluor – compound autofluorescence in yeast s288c, dose response, artefact control for yeast TOR pathway GFP screen, s288c strain | shares compounds with LAP4-GFP MLPCN | S. cerevisiae s288c, 520 nm autofluorescence, flow cytometry, 3 h; stronger effect = higher value; zero means same as solvent-only cells | fluorescence change (kMESF span) at 33 µM | 610 tested, under 10 active | AID 2757, 2010;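 active = fluorescence span over the dose series, or activity score, above about 33, limit read from the data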
s288c autofl DR – autofluorescence of compounds in yeast s288c, dose response, artefact control for yeast TOR pathway GFP screen, primary hits, KU SAR, s288c parental. shares compounds with LAP4-GFP MLPCN. AID 488829, 2010. S. cerevisiae s288c parental, compound autofluorescence, flow cytometry, 3 h. fluorescence change (span) at 33 µM. 110 tested, under 10 active;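 active = fluorescence change span, or the activity score built from it, above 25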
TORC1 bypass gr – wild-type yeast growth inhibition sparing TORC1 bypass cells, mechanism study for yeast TOR pathway GFP screen, BY4741 wild type, TORC1 bypass strain | shares compounds with LAP4-GFP MLPCN | S. cerevisiae BY4741 spot growth rating, 48-72 h; stronger effect = lower value | growth rating (0-3) at 30 µM | 120 tested, under 10 active;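 active = growth rating at most 1 for wild type yeast while the TORC1 bypass strain still grows fully, rated 3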
Of the large screens only hits and unclear results are named; the others gave an inactive call (follow-up assays come after a bar, where shown).

O=C1/C(=C/c2ccc(O)cc2)COc2ccccc21	none
O=c1cc(C(F)(F)F)[nH]c2ccc(OC(F)(F)F)cc12	none | LAP4-GFP pick2 inactive | MEP2 cherry2 inactive | RPL19A GFP CP2 inactive | CIT2 GFP CP2 inactive | AGP1-GFP pick2 inactive
Cc1ccc(C(=O)Oc2oc(-c3ccccc3)nc2C=Nc2ccc(N(C)C)cc2)cc1	none | s288c autofluor inactive
O=C1OC/C(=C(/O)c2ccc(Cl)cc2)C1=O	none
CCCCCN(C(=O)CCC(=O)OCc1cc(C)ccc1C)c1c(N)n(CCCC)c(=O)[nH]c1=O	none
Cc1nc2ccccc2n1CCC(=O)O	none
Cc1ccc(NC(=O)C/C(N)=N/OC(=O)Nc2cccc(C)c2)cc1	none
O=S(=O)(c1ccccc1)N1N=C(c2cccs2)CC1c1cccc(O)c1 (configuration not stated)	CIT2-GFP yeast 156.7 | LAP4-GFP pick2 inactive | MEP2 cherry2 inactive | RPL19A GFP CP2 inactive | CIT2 GFP CP2 inactive | AGP1-GFP pick2 inactive
Cc1nc2ccccc2c2oc(C(=O)NC3CC3)cc12	none
O=C(O)CC1c2ccccc2CCN1S(=O)(=O)c1ccccc1 (configuration not stated)	none
CCSc1nnc(NC(=O)c2ccccn2)s1	LAP4-GFP MLPCN 175 | s288c autofluor inactive | s288c autofl DR inactive | TORC1 bypass gr inactive
COc1ccc(C(CCN(Cc2ccc(OC)c(OC)c2)C(C)=O)C(C)C)cc1 (configuration not stated)	none
O=C(/C=C/c1ccc(Cl)cc1)c1cccnc1	none | LAP4-GFP pick2 inactive | MEP2 cherry2 inactive | RPL19A GFP CP2 inactive | CIT2 GFP CP2 inactive | AGP1-GFP pick2 inactive
N=C1S/C(=C\c2ccco2)C(=O)N1c1ccc2c(c1)OCO2	none
COc1ccccc1N1C(=O)CC(c2ccccc2)CC1=O	none
COc1ccc(C(=O)NC(=S)NNC(=O)c2cccc(C)c2)cc1	none
COc1ccccc1-c1ccc(/C=C2\C=CC(=O)O2)o1	none
O=C(C1CC1)N1CCc2cc(Br)cc(S(=O)(=O)NCCN3CCOCC3)c21	none
COc1cccc(Nc2nc(N)c([N+](=O)[O-])c(Nc3cccc(F)c3)n2)c1	none (no result: CIT2-GFP yeast, MEP2 TOR yeast, RPL19A-GFP yeast, AGP1-GFP MLPCN, LAP4-GFP MLPCN) | s288c autofl DR inactive | TORC1 bypass gr inactive
CC(C)[C@]1(c2ccc(Cl)cc2)ON(c2ccccc2C(F)(F)F)C1=O	none | LAP4-GFP pick2 inactive | MEP2 cherry2 inactive | RPL19A GFP CP2 inactive | CIT2 GFP CP2 inactive | AGP1-GFP pick2 inactive | s288c autofluor inactive
COc1cccc(OC)c1C(=O)N1CCN(C(=O)c2ccc(-c3ccccc3)cc2)CC1	none
Cc1cc(-c2cc(C(=O)NC3CCCC3)on2)nc(NC2CCCC2)n1	none
O=C1OC(Nc2nc(-c3ccc(F)cc3)cs2)c2ccccc21 (configuration not stated)	none
Nc1nc(NCCc2ccccc2)nc(Nc2cccc(F)c2)c1[N+](=O)[O-]	none (no result: CIT2-GFP yeast, MEP2 TOR yeast, RPL19A-GFP yeast, AGP1-GFP MLPCN, LAP4-GFP MLPCN) | s288c autofl DR inactive | TORC1 bypass gr inactive
CCCCCCn1c(Br)nc2c1c(=O)n(C)c(=O)n2C	none
CCN(CC)c1ccc2cc(-c3nc4ccccc4[nH]3)c(=O)oc2c1	MEP2 TOR yeast 200.2, LAP4-GFP MLPCN 171.0 | s288c autofluor inactive
O=C(/C=C/c1ccc(F)cc1)NC(=S)NNC(=O)c1cnccn1	LAP4-GFP MLPCN 261 | s288c autofluor inactive
Cc1ccc(NS(=O)(=O)c2cccc(C(=O)O)c2)cc1S(=O)(=O)N1CCOCC1	none
O=C(COC(=O)c1ccc2ccccc2c1)Nc1ncc(C(F)(F)F)cc1Cl	none
CN1C(=O)[C@@H]2[C@H](C1=O)[C@@H]1C(=O)Nc3ccccc3C(=O)N1[C@@H]2c1cccc(Br)c1	none
CC1(C)CNC(=O)c2sc(N3CCCCC3)nc2C1	none
COc1ccc(NS(=O)(=O)c2ccc(C)c(C(=O)NCCCN3CCCC3=O)c2)cc1	none
CN(C)c1ccc(N=Cc2nc(-c3ccccc3)oc2OC(=O)c2cccc(Cl)c2)cc1	none | s288c autofluor inactive
COc1cc(/C=N/NC(=O)c2ccoc2C)ccc1O	none
CCN(CC(=O)Nc1c(F)cccc1F)C(=O)COc1cccc2c1OC(C)(C)C2	LAP4-GFP MLPCN 185 | LAP4-GFP pick2 inactive | MEP2 cherry2 inactive | RPL19A GFP CP2 inactive | CIT2 GFP CP2 inactive | AGP1-GFP pick2 inactive

Compound activity (PubChem BioAssay)
